The structures appear in SMILES notation. Inconclusive results are not listed. A number with no mark means an inactive call. The source made the active and inactive calls. Calls follow the shape of the dose curve; as a rule, active = well fitted curve in the direction sought with a large enough effect in the repeat runs; inconclusive = weak or mixed curves; inactive = no such curve, though single readings can be large; an effect the other way counts as inactive or inconclusive.

The target of assay [1] is Cytochrome P450 2D6 (Homo sapiens) (UniProt P10635). Nature of the assay: Cytochrome P450 Family 2 Subfamily D Member 6 (CYP2D6) small molecule antagonists: luciferase reporter qHTS assay (AID 1671196). Also: nearly all actives have a fitted effect of over 50% in size. Also: potency is read from the fitted curve at half-maximal effect. As to activity change, negative = inhibition: series mostly up to about 120 µM. In a few lines: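 P450-Glo format: CYP2D6 converts a proluciferin substrate to luciferin in an NADPH-driven reaction lasting 1 h at room temperature. Light output, proportional to CYP2D6 activity, reflects interference by test chemicals.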
Chain of Cytochrome P450 2D6 (Homo sapiens) (P10635 whole entry, looked up): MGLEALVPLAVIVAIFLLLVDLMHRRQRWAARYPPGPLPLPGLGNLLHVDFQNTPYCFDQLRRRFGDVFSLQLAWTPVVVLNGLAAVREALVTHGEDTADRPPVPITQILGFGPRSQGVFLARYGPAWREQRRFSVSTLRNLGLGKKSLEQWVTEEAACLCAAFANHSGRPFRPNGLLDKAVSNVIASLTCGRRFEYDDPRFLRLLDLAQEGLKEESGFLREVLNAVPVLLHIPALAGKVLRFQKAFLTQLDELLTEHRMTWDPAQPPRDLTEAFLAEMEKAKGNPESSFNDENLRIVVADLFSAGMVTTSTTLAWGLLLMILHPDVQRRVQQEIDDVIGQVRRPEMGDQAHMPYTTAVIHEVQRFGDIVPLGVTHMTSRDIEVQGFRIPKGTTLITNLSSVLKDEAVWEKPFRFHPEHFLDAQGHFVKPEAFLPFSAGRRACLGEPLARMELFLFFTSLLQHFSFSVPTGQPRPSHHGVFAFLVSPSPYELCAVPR
(A reporter such as luciferase makes a cellular process visible.)

The target of assay [2] is Cytochrome P450 2C19 (Homo sapiens) (UniProt P33261). Nature of the assay: Cytochrome P450 Family 2 Subfamily C Member 19 (CYP2C19) small molecule antagonists: luciferase reporter qHTS assay (AID 1671197). Also: nearly all actives have a fitted effect of over 65% in size. Also: potency is read from the fitted curve at half-maximal effect. As to activity change, negative = inhibition: series mostly up to about 120 µM. In short, it runs like this:
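First, compounds are pinned into enzyme-substrate mix and held 10 min at room temperature. Second, NADPH regeneration solution is added and plates incubate 1 h at 37C. Third, detection reagent is added and luminescence read after 20 min.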

Assay [3] deals with Cytochrome P450 1A2 (Homo sapiens) (UniProt P05177). Nature of the assay: Cytochrome P450 Family 1 Subfamily A Member 2 (CYP1A2) small molecule antagonists: luciferase reporter qHTS assay (AID 1671199). Also: nearly all actives have a fitted effect of over 50% in size. Also: potency is read from the fitted curve at half-maximal effect. As to activity change, negative = inhibition: series mostly up to about 120 µM. In a few lines: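 Inhibition of CYP1A2 conversion of proluciferin to luciferin, detected by luminescence. Reaction run 1 h at room temperature with NADPH regeneration after brief compound preincubation.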
Chain of Cytochrome P450 1A2 (Homo sapiens) (P05177 whole entry, looked up): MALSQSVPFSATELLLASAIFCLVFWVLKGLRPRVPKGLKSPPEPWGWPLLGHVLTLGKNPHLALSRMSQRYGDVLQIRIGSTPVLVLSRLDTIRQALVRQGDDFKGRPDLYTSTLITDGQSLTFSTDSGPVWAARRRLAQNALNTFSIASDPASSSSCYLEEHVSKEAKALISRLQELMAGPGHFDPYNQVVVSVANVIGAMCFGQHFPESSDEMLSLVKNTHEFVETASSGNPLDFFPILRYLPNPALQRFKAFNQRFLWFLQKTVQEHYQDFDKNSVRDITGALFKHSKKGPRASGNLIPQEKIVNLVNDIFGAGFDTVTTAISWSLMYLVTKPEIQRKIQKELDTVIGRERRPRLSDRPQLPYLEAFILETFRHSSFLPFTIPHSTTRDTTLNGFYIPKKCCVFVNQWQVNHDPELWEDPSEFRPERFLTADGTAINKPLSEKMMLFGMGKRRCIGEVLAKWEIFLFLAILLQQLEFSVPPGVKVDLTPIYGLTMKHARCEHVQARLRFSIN

The target in assay [4] is Voltage-gated inwardly rectifying potassium channel KCNH2 (Homo sapiens) (UniProt Q12809). Nature of the assay: Human Ether-a-go-go-Related Gene (hERG) channel small molecule antagonists: fluorescence cell-based qHTS assay (AID 1671200).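 Also: hERG-expressing U2OS cells given a thallium stimulus after FluxOR II dye loading; series mostly up to about 77 µM; nearly all actives have a fitted effect of over 50% in size.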 In short, it runs like this:
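hERG-U2OS cells plated overnight at 37 C, loaded with FluxOR II dye 1 h at RT in dark; after 10 min, thallium stimulus added. Fluorescence (480/540 nm) read kinetically for 2 min at 1 s intervals.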

For assay [5], the target named is Cytochrome P450 3A4 (Homo sapiens) (UniProt P08684). Nature of the assay: Cytochrome P450 Family 3 Subfamily A Member 4 (CYP3A4) small molecule antagonists: luciferase reporter qHTS assay (AID 1671201). Also: nearly all actives have a fitted effect of over 50% in size. Also: potency is read from the fitted curve at half-maximal effect. As to activity change, negative = inhibition: series mostly up to about 120 µM. In a few lines:
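P450-Glo CYP3A4 luminescent assay: compounds preincubated 10 min at room temperature with enzyme and proluciferin substrate, NADPH regeneration added, 1 h room-temperature reaction, stopped with luciferin detection reagent; luminescence read after 20 min. Ketoconazole positive control.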

In assay [6] the target is Cytochrome P450 2C9 (Homo sapiens) (UniProt P11712). In words: Cytochrome P450 Family 2 Subfamily C Member 9 (CYP2C9) small molecule antagonists: luciferase reporter qHTS assay (AID 1671198). Also: nearly all actives have a fitted effect of over 50% in size. Also: potency is read from the fitted curve at half-maximal effect. As to activity change, negative = inhibition: series mostly up to about 120 µM. In short, it runs like this: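 CYP2C9 activity was measured with a P450-Glo proluciferin substrate. Enzyme–substrate mix was held with compound for 10 min at room temperature, then NADPH regeneration solution was added for 1 h at 37C. Luciferin product was read as luminescence.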
Chain of Cytochrome P450 2C9 (Homo sapiens) (P11712 whole entry, looked up): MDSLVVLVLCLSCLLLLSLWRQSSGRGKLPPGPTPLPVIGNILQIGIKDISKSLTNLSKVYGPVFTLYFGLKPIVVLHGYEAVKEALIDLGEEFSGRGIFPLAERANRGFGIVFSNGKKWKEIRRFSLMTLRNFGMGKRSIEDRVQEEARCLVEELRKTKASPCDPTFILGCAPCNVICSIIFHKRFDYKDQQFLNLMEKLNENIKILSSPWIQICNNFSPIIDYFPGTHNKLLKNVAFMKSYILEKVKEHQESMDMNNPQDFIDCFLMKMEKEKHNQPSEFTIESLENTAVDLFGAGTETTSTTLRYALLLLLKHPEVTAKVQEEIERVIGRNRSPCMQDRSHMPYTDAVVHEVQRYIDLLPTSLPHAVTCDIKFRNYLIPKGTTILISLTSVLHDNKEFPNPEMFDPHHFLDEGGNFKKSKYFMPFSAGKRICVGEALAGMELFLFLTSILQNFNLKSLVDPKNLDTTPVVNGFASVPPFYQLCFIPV

The target of assay [7] is Nuclear receptor subfamily 1 group I member 2 (Homo sapiens) (UniProt O75469). In words: Human pregnane X receptor (PXR) small molecule agonists, qHTS assay (AID 1346982). Also: nearly all actives have a fitted effect of over 35% in size. Also: potency is read from the fitted curve at half-maximal effect. In a few lines:
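Agonist mode qHTS: PXR-Luc HepG2 cells plated 5 hr before DMSO-dissolved compounds were pinned in, cultured 24 hr at 37 C, 5% CO2; ONE-Glo luminescence readout.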
(In general: Quantitative high-throughput screening tests each substance at several concentrations.)

Assay [8] deals with Nuclear receptor subfamily 1 group I member 2 (Rattus norvegicus) (UniProt Q9R1A7). Nature of the assay: Rat pregnane X receptor (rPXR) activation by small molecules, qHTS assay (AID 1346983). Also: nearly all actives have a fitted effect of over 20% in size. Conditions: rPXR luciferase reporter cells, One-Glo luminescence, 24 h; hits give high values. In a few lines: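 Cell-based rPXR luciferase reporter assay, 2,000 cells per well, rested 5hr at 37 C before compound addition in DMSO, then 24 hr at 37 C. One-Glo reagent was added and luminescence read after 30 min at room temperature.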
Chain of Nuclear receptor subfamily 1 group I member 2 (Rattus norvegicus) (Q9R1A7 whole entry, looked up): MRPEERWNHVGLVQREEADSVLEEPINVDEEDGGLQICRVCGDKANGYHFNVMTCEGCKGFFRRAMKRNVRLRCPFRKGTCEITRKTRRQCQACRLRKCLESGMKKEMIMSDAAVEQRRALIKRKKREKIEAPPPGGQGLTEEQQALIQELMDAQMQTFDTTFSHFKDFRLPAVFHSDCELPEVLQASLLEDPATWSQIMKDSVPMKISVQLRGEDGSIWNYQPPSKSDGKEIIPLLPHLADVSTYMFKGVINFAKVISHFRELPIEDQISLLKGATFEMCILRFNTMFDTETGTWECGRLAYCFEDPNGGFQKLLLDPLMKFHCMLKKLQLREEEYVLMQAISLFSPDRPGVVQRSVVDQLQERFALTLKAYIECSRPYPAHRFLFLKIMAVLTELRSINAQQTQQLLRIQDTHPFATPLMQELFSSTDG

Assay [9] deals with Nuclear receptor subfamily 1 group I member 2 (Homo sapiens) (UniProt O75469). In words: CYP3A4 induction through human pregnane X receptor (PXR) by small molecules, qHTS assay (AID 1346984). Also: nearly all actives have a fitted effect of over 40% in size. In a few lines:
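Steps: seed DPX-2 cells, 5 hr at 37C; pin-transfer compounds; 24 hr at 37C; add Luciferin-IPA (3uM final), 3 hr at 37C; add One-Glo, 30 min RT; read luminescence.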

For assay [10] the target is unchanged. Nature of the assay: Human pregnane X receptor (PXR) activation by small molecules, qHTS assay (AID 1346985). Also: nearly all actives have a fitted effect of over 40% in size. In a few lines:
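DPX-2 cells (HepG2 co-transfected with a PXR response element and a CYP3A4-promoter luciferase construct) were seeded at 2,000 per well, rested 5 hr at 37C, then exposed to DMSO-dissolved compounds for 24 hr. Activation was read as luciferase luminescence.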
% is scaled to controls: 0 for no effect and ±100 for the full control effect.

Chain of Cytochrome P450 3A4 (Homo sapiens) (P08684 whole entry, looked up): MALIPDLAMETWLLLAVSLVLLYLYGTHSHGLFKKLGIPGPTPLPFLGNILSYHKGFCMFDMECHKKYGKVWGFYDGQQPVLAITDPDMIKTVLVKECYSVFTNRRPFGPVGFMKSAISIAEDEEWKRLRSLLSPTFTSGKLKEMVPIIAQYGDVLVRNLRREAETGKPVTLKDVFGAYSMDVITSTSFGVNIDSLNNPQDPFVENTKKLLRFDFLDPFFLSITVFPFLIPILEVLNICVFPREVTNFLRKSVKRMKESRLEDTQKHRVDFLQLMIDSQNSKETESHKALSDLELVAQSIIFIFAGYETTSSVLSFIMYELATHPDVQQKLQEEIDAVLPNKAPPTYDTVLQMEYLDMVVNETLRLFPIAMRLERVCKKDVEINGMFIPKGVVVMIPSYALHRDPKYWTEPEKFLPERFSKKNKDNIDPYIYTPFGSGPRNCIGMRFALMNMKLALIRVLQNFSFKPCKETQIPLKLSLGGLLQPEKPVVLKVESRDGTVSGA
Chain of Voltage-gated inwardly rectifying potassium channel KCNH2 (Homo sapiens) (Q12809 whole entry, looked up): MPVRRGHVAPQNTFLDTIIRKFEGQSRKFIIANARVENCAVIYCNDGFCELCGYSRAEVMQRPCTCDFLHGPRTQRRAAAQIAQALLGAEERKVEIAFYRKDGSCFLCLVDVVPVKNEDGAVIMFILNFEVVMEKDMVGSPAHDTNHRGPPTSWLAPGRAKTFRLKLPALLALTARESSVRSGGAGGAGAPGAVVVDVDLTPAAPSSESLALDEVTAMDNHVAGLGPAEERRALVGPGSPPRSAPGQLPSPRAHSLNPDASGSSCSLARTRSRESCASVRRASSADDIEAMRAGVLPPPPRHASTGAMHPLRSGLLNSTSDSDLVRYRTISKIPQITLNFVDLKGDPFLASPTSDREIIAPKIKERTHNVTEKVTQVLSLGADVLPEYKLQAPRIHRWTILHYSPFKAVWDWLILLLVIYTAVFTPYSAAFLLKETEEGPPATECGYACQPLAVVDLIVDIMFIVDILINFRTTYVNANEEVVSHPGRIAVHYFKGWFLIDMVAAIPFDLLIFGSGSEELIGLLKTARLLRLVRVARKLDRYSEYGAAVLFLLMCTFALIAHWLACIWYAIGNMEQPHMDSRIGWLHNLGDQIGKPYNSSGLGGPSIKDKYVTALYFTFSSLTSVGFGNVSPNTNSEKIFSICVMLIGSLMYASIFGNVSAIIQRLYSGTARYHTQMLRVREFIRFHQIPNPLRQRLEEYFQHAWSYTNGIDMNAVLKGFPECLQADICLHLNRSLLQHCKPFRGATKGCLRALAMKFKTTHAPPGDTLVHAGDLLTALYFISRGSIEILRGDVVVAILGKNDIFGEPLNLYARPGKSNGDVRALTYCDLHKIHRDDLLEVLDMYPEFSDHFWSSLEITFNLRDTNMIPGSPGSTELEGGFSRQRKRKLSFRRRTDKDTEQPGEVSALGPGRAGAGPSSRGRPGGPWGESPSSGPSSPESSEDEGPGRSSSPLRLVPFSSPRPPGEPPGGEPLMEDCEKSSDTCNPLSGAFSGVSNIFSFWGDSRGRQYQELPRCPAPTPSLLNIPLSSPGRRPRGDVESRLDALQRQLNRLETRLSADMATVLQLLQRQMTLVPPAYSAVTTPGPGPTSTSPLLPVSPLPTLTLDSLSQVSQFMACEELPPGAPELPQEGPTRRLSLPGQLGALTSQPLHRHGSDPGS
Chain of Nuclear receptor subfamily 1 group I member 2 (Homo sapiens) (O75469 whole entry, looked up): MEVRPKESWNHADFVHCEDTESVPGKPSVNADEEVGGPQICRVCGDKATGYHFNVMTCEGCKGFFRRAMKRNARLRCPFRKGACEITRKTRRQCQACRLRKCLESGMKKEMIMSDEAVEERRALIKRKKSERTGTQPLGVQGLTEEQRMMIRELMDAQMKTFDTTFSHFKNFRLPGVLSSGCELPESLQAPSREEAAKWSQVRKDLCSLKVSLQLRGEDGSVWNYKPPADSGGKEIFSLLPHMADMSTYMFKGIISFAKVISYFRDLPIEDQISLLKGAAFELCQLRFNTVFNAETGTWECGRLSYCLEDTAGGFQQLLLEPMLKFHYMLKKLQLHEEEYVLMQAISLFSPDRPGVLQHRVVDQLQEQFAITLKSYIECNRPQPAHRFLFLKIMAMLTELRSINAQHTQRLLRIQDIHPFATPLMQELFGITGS
Chain of Cytochrome P450 2C19 (Homo sapiens) (P33261 whole entry, looked up): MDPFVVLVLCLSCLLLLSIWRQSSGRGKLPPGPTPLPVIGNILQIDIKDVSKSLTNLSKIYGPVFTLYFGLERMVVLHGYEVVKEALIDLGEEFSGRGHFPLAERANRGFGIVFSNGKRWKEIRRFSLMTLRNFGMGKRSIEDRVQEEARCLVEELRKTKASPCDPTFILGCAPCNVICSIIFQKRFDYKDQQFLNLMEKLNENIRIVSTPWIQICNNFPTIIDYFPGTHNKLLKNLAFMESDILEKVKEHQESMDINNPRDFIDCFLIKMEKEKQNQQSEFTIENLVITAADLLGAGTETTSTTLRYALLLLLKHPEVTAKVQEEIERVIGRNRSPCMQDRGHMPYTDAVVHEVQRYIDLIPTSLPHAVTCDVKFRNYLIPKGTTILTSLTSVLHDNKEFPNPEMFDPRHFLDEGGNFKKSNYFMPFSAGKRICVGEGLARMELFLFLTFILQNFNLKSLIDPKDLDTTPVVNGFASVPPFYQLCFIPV

Turning to `ONc1ccccc1`, the Potency result in [1], in assay [4] and in assay [5] was “inactive” in each case. The Potency in assay [2] is 88.5 µM (active); in assay [3], 14 µM (active).
As to `c1ccc2cnccc2c1`, the Potency in assay [1] is 35.6 µM (active). The Potency result in assay [2], in assay [6] and in assay [4] was “inactive” in each case.
In the case of `CC/C=C\CCOC(=O)c1ccccc1O`, the Potency entry in [1] and in [5] was “inactive” throughout. The Potency in [3] was 31.7 µM (active).
With `CC(C)CO`, the Potency entry in [7], in assay [6] and in assay [3] was “inactive” in each case.
On to `CCC/C=C(\C=O)CC`, for which the Potency result in assay [1] and in [4] was “inactive” in each case. Further, the Potency is 39.9 µM (active) in [2], 63.3 µM (active) in assay [6] and 39.9 µM (active) in assay [5].
As for `CC(=O)O[C@@H]1CC2CCC1(C)C2(C)C` (some centres not stated), the max activation in assay [8] is -1.62%. For the same molecule, the Potency entry in [9], in assay [10], in assay [1], in assay [2], in assay [6] and in [3] was “inactive” throughout. Also, the Potency result in assay [4] and in [5] was “inactive” each time.
Regarding `O=C=NCC1CCCC(CN=C=O)C1` (configuration not stated), the Potency in assay [1] was 31.7 µM (active); in assay [2], 71 µM (active); in assay [6], 10 µM (active); in assay [5], 2.83 µM (active). Also, the Potency result in assay [3] and in assay [4] was “inactive” each time.
Consider `CCOc1ccccc1OCC1CNCCO1` (configuration not stated), for which the Potency result in [7], in [2], in assay [6] and in assay [4] was “inactive” throughout.
`C=C(C)c1cccc(C(C)(C)N=C=O)c1`: the Potency is 4.33 µM (active) in assay [7], 17.8 µM (active) in assay [2] and 15.9 µM (active) in [6]. For the same molecule, in assay [4], the Potency result is “inactive”.
In the same order, the values of `CCOc1cccc(N)c1` are “inactive”, 6.3 µM (active), 7.93 µM (active) and “inactive”.
For `OCC(O)CN1CCN(c2ccccc2)CC1` (configuration not stated), the Potency entry in assay [7], in [3] and in [4] was “inactive” throughout.
For `COc1c2occc2c(OC)c2c(=O)cc(C)oc12`, the max activation in assay [8] was -1.72%. In addition, the Potency was 12.3 µM (active) in [1], 3.47 µM (active) in assay [2], 12.3 µM (active) in assay [6] and 0.144 µM (active) in [3]. The Potency result in assay [4] is “inactive”.
With `CC1(C)Cc2cccc(N)c2O1`, the Potency in assay [7] is 34.4 µM (active); in assay [2], 17.8 µM (active); in assay [6] it was 11.2 µM (active); in assay [5], 7.96 µM (active). Further, the Potency result in [4] is “inactive”.
`CCC(C)C(=O)OCCc1ccccc1` (configuration not stated): the Potency result in assay [7], in assay [2], in assay [3], in assay [4] and in assay [5] was “inactive” each time.
Regarding `C=CC/C=C/C`, the Potency entry in assay [7], in assay [2], in assay [6], in assay [4] and in assay [5] was “inactive” in each case.
Take `CCn1cc(C(=O)O)c(=O)c2cnc(N3CCCC3)nc21`: in [8], the max activation is -0.363%. Further, the values for the activity change, negative = inhibition in [1], in assay [2] and in assay [4] were -1.62% [at 10.5 µM], -11.6% [at 10.5 µM] and -5.15% [at 6.97 µM], respectively.
`CCO[Si](CC)(OCC)OCC`: the Potency is 15.4 µM (active) in assay [7] and 7.1 µM (active) in assay [5]. In addition, the Potency result in assay [2] and in assay [4] was “inactive” throughout.
`Cc1ccc(N)cc1S(=O)(=O)O`: the Potency is 61.1 µM (active) in assay [7], 79.6 µM (active) in [2] and 63.3 µM (active) in assay [6]. Also, the Potency entry in [4] and in assay [5] was “inactive” each time.
On to `CCCC(=O)OCCC(C)CCC=C(C)C` (configuration not stated), for which the Potency entry in assay [7] and in [4] was “inactive” in each case.
Take `NCCOCCN`: the Potency entry in assay [7], in [4] and in [5] was “inactive” each time. Besides, the Potency in assay [2] was 71 µM (active); in [3], 17.8 µM (active).
Consider `CCCc1ccc(O)cc1`, for which the Potency result in [7], in assay [4] and in assay [5] was “inactive” throughout.
Regarding `Cc1c(N)cccc1Cl`, the Potency entry in [7], in assay [2], in assay [4] and in [5] was “inactive” in each case. Besides, in [3], the Potency is 11.3 µM (active).
As to `CN(C)CCN(C)CCO`, the Potency entry in assay [7], in [2], in assay [3], in [4] and in assay [5] was “inactive” in each case.
In the case of `O=C(CCCl)NCCc1ccccc1`, the Potency entry in assay [7], in [2], in assay [6], in assay [3], in assay [4] and in [5] was “inactive” each time.
As for `CCCC(CC)c1ccccc1` (configuration not stated), the Potency entry in assay [1], in assay [2], in assay [6], in assay [3], in assay [4] and in [5] was “inactive” throughout.
For `CC(=O)C1C(=O)C=C(C)OC1=O` (configuration not stated), the Potency entry in [7], in assay [2], in assay [3], in assay [4] and in assay [5] was “inactive” each time.
Consider `CC(O)COC(C)(C)C` (configuration not stated), for which the Potency entry in assay [7], in assay [4] and in [5] was “inactive” throughout.
On to `COC(=O)c1cccc(Cl)c1`, for which the Potency entry in assay [7], in assay [4] and in assay [5] was “inactive” each time.

The values above are taken from PubChem BioAssay (Tox21).
